Where “and” joins values, the source holds several entries; their conditions need not be identical. Identical values can stand only once. More than one record can exist for a structure, and the calls need not agree. Calls of active or inactive are those of the source. Rule for the calls: active = hit-call score of the fitted dose curve at least 0.9, where 1 is the maximum; inactive = score below 0.9.
Experiments:
[1] = APR_HepG2_P-H2AX_72hr: Apredica 72-hour HepG2 Assay for H2AX Phosphorylation (AID 2282916); settings: imaging, actives raise or lower the signal;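 note: phospho-histone H2A.x immunostain intensity per cell marking DNA damage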
Procedure, shortened: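 Phospho-H2A.x imaging endpoint in HepG2 after 72 hr compound exposure (0.39–200 uM, duplicate wells). Activity derived by bidirectional curve fitting with DMSO as baseline.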

[2] = APR_HepG2_MitoMembPot_72hr: Apredica 72-hour HepG2 Assay for Mitochondrial Membrane Potential (AID 2282917); settings: imaging, actives raise or lower the signal
Procedure, shortened: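 HepG2 cells dosed 72 hr with compound at 0.39–200 uM in duplicate, 0.5% v/v DMSO final. Mitochondria stained with 250 nM MitoTracker Red CMXRos for 30 min before formaldehyde fixation, imaged by high-content fluorescence; bidirectional fit versus DMSO.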

[3] = APR_HepG2_MitoticArrest_72hr: Apredica 72-hour HepG2 Assay for Mitotic Arrest (AID 2282918); settings: high-content imaging, actives raise or lower the signal
Procedure, shortened: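 HepG2 cells were exposed for 72 hr to compound at 0.39–200 uM (10 concentrations, duplicate) in 0.5% v/v DMSO, fixed in 3.7% formaldehyde, immunostained for phospho-histone H3 with Hoechst 33342 and imaged by high-content fluorescence; bidirectional fits versus DMSO.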

[4] = APR_HepG2_MicrotubuleCSK_72hr: Apredica 72-hour HepG2 Assay for Microtubule CSK Stabilty (AID 2282919); settings: HepG2 microtubule cytoskeleton, high-content imaging, actives raise or lower the signal
Procedure, shortened: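 HepG2, 72 hr cmpd exposure, 0.39–200 uM (10 pts, duplicate), 0.5% DMSO. 3.7% formaldehyde fix, 0.5% Triton perm, anti-alpha-tubulin/Cy5 plus Hoechst. HCS fluorescence intensity; bidirectional fit vs DMSO baseline; taxol as positive control.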

[5] = APR_HepG2_P-H2AX_24hr: Apredica 24-hour HepG2 Assay for H2AX Phosphorylation (AID 2282920); settings: high-content imaging, actives raise or lower the signal
Procedure, shortened: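 HepG2 human liver cells were exposed for 24 hr to compounds at 0.39–200 uM in duplicate, with 0.5% v/v DMSO final. Fixed cells were immunostained for phospho-histone H2A.x plus Hoechst 33342, imaged by HCS fluorescence, and fitted bidirectionally against DMSO.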

[6] = APR_HepG2_StressKinase_72hr: Apredica 72-hour HepG2 Assay for Stress Kinase (AID 2282921); settings: HepG2 stress kinase (phospho-c-Jun) imaging, actives raise or lower the signal
Procedure, shortened: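 Stress kinase signal reflects nuclear phospho-c-Jun staining in fixed, permeabilized cells exposed 72 h to compound at 0.39–200 uM; DMSO-normalized, fitted for increases or decreases.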

[7] = APR_HepG2_StressKinase_24hr: Apredica 24-hour HepG2 Assay for Stress Kinase (AID 2282922); settings: HepG2 stress kinase (phospho-c-Jun) imaging, actives raise or lower the signal
Procedure, shortened: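 Read-out: phospho-c-Jun immunofluorescence (Cy3 secondary) quantified by high-content imaging at 20x, nuclei defined by Hoechst 33342. Human HepG2 liver cells dosed 24 hr, 0.39–200 uM, DMSO 0.5% v/v; gain or loss of signal fitted relative to DMSO.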

[8] = APR_HepG2_p53Act_72hr: Apredica 72-hour HepG2 Assay for p53 Activation (AID 2282923); settings: high-content imaging, actives raise or lower the signal;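 note: average cellular p53 protein immunofluorescence intensity in HepG2 cells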
Procedure, shortened: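 Fixed-cell p53 staining (sheep primary, Cy5 secondary) measured by fluorescence imaging following 72 hr treatment at 0.39–200 uM in 0.5% DMSO; DMSO served as negative control and baseline.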

[9] = APR_HepG2_MitoMass_72hr: Apredica 72-hour HepG2 Assay for Mitochondrial Mass (AID 2282924); settings: high-content imaging, actives raise or lower the signal;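 note: MitoTracker Red CMXRos stain intensity per cell imaged as mitochondrial mass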
Procedure, shortened: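 Read-out: MitoTracker Red fluorescence intensity from automated imaging (20x, six fields per well) in human HepG2 liver cells. Dosing ran 72 hr, 0.39–200 uM, 0.5% DMSO; bidirectional curve fitting versus DMSO baseline.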

[10] = APR_HepG2_NuclearSize_72hr: Apredica 72-hour HepG2 Assay for Nuclear Size (AID 2282925); settings: high-content imaging, actives raise or lower the signal
Procedure, shortened: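 Read-out: nuclear diameter from Hoechst 33342 images (ArrayScan, 20x, six fields/well), via cell-cycle image analysis. HepG2 were dosed 0.39–200 uM for 72 hr in 0.5% DMSO. Bidirectional fit relative to DMSO.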

[11] = ATG_CRE_CIS: Attagene CIS-FACTORIAL HepG2 Assay for human cAMP Responsive Element (CRE) binding protein 3 (AID 2282926); settings: HepG2 CRE cis-reporter, Attagene multiplexed mRNA; actives raise or lower the signal
Procedure, shortened: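 Capillary electrophoresis of 6-FAM-labelled, HpaI-digested PCR products quantified reporter transcripts. These came from HepG2 transiently transfected with cis-element reporters and exposed to test chemicals for 24 hours, with DMSO defining baseline activity.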

[12] = target: CCAAT/enhancer-binding protein beta (Homo sapiens) (UniProt P17676); test: ATG_C_EBP_CIS: Attagene CIS-FACTORIAL HepG2 Assay for human CCAAT/Enhancer Binding Protein (C/EBP) beta (AID 2282927); settings: HepG2 Attagene cis-factorial transcription factor reporter; actives raise or lower the signal
Procedure, shortened: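 HepG2 transiently transfected with multiplexed reporter units under cis-regulatory promoters reporting endogenous C/EBPb activity. After 24 h exposure, reporter mRNA assayed by RT-PCR, fluorescent labelling, HpaI digestion and capillary electrophoresis; bidirectional fitting versus DMSO.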

[13] = ATG_CMV_CIS: Attagene CIS-FACTORIAL HepG2 Assay for human CMV (Internal Marker) (AID 2282928); settings: HepG2 CMV promoter reporter, transcription factor profiling; actives raise or lower the signal;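 note: endpoint acts as a background internal control marker rather than a target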
Procedure, shortened: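 Fluorescence intensity of RT-PCR-derived reporter fragments, resolved by capillary electrophoresis, gives the signal. HepG2 liver cells bearing transfected cis-element reporters were treated 24 h; activity in either direction was fit relative to DMSO-treated controls.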

[14] = ATG_AP_1_CIS: Attagene CIS-FACTORIAL HepG2 Assay for human Activator Protein 1 (AP-1) (AID 2282931); settings: HepG2 Attagene cis-factorial AP-1 reporter mRNA; actives raise or lower the signal
Procedure, shortened: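 HepG2 cells transiently transfected with cis-element-driven multiplex reporter units; 24 h compound exposure. Reporter mRNA quantified by RT-PCR, FAM-labelled fragments resolved by capillary electrophoresis; bidirectional fit versus DMSO baseline.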

[15] = ATG_AP_2_CIS: Attagene CIS-FACTORIAL HepG2 Assay for human Activator Protein 2 (AP-2) (AID 2282932); settings: HepG2 AP-2 cis-reporter, Attagene transcription factor profiling; actives raise or lower the signal
Procedure, shortened: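 Read-out: fluorescent reporter mRNA via RT-PCR and capillary electrophoresis, 24 h post-dose in transiently transfected HepG2. Endogenous factors drive cis-promoter reporters; gain or loss of signal fitted bidirectionally against DMSO.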

[16] = ATG_BRE_CIS: Attagene CIS-FACTORIAL HepG2 Assay for human Bone Morphogenetic Protein (BMP) Response Element (BRE) (AID 2282933); settings: HepG2 BMP response element reporter, Attagene transcription factor profiling; actives raise or lower the signal
Procedure, shortened: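 Multiplexed cis-reporter assay, HepG2, 24 h exposure. mRNA from reporter units quantified via RT-PCR/CE; DMSO baseline; bidirectional curve fit.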

[17] = target: Transcription factor E2F1 (Homo sapiens) (UniProt Q01094); test: ATG_E2F_CIS: Attagene CIS-FACTORIAL HepG2 Assay for human E2F Transcription Factor 1 (AID 2282935); settings: HepG2 Attagene cis-reporter, E2F reporter RNA transcripts; actives raise or lower the signal
Procedure, shortened: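 Transient MRTU transfection of HepG2; 24 h compound exposure; RNA → oligo(dT) RT → PCR → FAM label → HpaI cut → CE fluorescence. Gain/loss of signal fit against DMSO.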

[18] = ATG_DR4_LXR_CIS: Attagene CIS-FACTORIAL HepG2 Assay for human Liver X Receptor (LXR), DR4 submotif (AID 2282929); settings: HepG2 Attagene DR4 cis-reporter, mRNA transcription; actives raise or lower the signal
Procedure, shortened: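 HepG2 cells transiently transfected with cis-promoter-driven multiplexed reporter units (DR4 element) were dosed for 24 h. Reporter mRNA was quantified by RT-PCR, fluorescent primer extension, HpaI digestion and capillary electrophoresis; bidirectional fitting versus DMSO baseline.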

[19] = target: Aryl hydrocarbon receptor (Homo sapiens) (UniProt P35869); test: ATG_Ahr_CIS: Attagene CIS-FACTORIAL HepG2 Assay for human Aryl Hydrocarbon Receptor (Ahr) (AID 2282930); settings: HepG2 AhR cis-factorial reporter transcription; actives raise or lower the signal
Procedure, shortened: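 HepG2 cells transiently transfected with cis-element-driven multiplexed reporter units; endogenous AhR activity read as reporter mRNA 24 h after dosing, via RT-PCR, 6-FAM labelling, HpaI digestion and capillary electrophoresis. Bidirectional fit relative to DMSO.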

[20] = target: Retinoic acid receptor alpha (Homo sapiens) (UniProt P10276); test: ATG_DR5_RAR_CIS: Attagene CIS-FACTORIAL HepG2 Assay for human Retinoic Acid Receptor Alpha (RARE), DR5 submotif (AID 2282934); settings: HepG2 Attagene cis-factorial RARE DR5 reporter, mRNA; actives raise or lower the signal;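 for AC50: reporter responds to endogenous RAR alpha beta and gamma in HepG2 not RARA alone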
Procedure, shortened: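 HepG2 cells transiently transfected with multiplexed reporter units; DR5 cis-element drives reporter through endogenous transcription factors. After 24 h dosing, reporter mRNA quantified by RT-PCR, fluorescent labeling, HpaI digestion and capillary electrophoresis; bidirectional fitting versus DMSO.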

Measured: AC50

CCAAT/enhancer-binding protein beta (Homo sapiens), sequence (P17676 whole entry, looked up): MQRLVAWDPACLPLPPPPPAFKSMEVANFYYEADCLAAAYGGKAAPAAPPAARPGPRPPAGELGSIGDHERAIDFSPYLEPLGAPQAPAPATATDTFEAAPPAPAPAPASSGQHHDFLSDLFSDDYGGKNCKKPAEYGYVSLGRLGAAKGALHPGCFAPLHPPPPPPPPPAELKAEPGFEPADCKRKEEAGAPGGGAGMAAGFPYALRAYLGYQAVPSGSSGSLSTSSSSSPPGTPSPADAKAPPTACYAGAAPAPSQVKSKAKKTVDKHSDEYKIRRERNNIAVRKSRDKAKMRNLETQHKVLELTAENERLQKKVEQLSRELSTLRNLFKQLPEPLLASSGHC
Retinoic acid receptor alpha (Homo sapiens), sequence (P10276 whole entry, looked up): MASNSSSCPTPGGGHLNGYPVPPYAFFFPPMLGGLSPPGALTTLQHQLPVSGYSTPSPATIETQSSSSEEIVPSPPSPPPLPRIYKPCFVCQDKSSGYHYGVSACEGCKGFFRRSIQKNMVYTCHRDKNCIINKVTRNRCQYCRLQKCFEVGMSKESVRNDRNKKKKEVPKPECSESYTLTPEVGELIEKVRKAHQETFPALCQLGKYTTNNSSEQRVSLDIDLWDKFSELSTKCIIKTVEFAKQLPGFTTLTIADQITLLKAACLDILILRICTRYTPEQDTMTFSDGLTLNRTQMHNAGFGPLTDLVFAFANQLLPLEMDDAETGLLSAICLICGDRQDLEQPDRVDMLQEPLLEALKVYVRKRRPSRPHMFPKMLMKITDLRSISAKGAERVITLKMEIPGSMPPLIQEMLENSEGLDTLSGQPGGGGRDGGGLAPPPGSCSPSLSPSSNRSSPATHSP
Aryl hydrocarbon receptor (Homo sapiens), sequence (P35869 whole entry, looked up): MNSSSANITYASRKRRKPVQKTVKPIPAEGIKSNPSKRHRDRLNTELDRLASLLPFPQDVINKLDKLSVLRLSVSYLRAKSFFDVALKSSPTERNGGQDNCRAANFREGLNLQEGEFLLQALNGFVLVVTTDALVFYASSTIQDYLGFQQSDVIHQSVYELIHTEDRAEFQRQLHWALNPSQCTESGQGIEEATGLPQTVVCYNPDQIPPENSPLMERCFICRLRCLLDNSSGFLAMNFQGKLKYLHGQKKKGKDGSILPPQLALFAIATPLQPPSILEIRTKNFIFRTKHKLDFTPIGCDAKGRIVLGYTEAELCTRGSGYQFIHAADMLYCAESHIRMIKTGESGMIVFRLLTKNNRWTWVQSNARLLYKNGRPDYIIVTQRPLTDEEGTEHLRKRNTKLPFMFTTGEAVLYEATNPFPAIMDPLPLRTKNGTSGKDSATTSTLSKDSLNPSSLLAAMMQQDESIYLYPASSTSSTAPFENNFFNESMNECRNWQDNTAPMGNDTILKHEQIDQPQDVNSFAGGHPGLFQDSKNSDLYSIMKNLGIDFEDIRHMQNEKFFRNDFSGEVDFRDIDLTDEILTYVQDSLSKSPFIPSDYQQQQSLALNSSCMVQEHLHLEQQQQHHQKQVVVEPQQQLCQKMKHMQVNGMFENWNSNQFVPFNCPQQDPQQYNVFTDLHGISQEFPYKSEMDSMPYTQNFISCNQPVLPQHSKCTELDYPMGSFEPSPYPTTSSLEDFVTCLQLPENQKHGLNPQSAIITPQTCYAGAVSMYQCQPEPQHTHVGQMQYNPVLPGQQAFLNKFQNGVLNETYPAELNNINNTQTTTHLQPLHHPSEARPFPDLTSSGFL
Transcription factor E2F1 (Homo sapiens), sequence (Q01094 whole entry, looked up): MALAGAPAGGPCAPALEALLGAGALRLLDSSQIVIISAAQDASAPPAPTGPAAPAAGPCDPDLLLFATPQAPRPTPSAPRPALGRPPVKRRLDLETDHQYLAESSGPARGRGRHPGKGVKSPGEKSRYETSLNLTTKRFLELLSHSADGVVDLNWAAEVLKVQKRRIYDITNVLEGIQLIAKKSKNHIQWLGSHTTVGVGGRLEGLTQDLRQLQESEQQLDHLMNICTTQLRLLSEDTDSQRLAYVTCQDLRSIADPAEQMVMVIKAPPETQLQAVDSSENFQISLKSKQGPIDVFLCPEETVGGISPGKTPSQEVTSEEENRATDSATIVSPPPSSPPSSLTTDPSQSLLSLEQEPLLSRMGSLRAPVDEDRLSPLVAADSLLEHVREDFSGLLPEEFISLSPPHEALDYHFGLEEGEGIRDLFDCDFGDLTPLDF

CC/C(=C(/CC)c1ccc(O)cc1)c1ccc(O)cc1
inactive: [4] | [7] | [9] | [10] | [11] | [12] | [13] | [14] | [15] | [16] | [17]
active: [1] 68 µM | [2] 71.6 µM | [3] 91.2 µM | [5] 33.1 µM | [6] 28.7 µM | [8] 74.1 µM | [11] 15.9 µM | [13] 18 µM and 15.4 µM | [14] 13.8 µM and 11.1 µM and 14.4 µM

Cc1cccc2ccccc12
not listed: [1]
inactive: all other assays above

CCN(Cc1cccc(S(=O)(=O)O)c1)c1ccc(C(=C2C=CC(=[N+](CC)Cc3cccc(S(=O)(=O)O)c3)C=C2)c2ccccc2S(=O)(=O)[O-])cc1
not listed: [2] | [8]
inactive: all other assays above

CCCCCCCCOC(=O)c1cc(O)c(O)c(O)c1
active: [1] 5.88 µM | [2] 23.8 µM | [3] 68.3 µM | [5] 45.6 µM | [7] 52.1 µM | [8] 4.98 µM | [14] 6.37 µM
not listed: [18]
inactive: all other assays above

CCCCCCCCOc1ccc(C(=O)c2ccccc2)c(O)c1
active: [19] 59.1 µM
not listed: [8]
inactive: all other assays above

CCCCCCCCCC(=O)O
not listed: [2] | [19]
inactive: all other assays above

CC[C@H](NC(=O)c1cc(F)ccc1NS(=O)(=O)c1cccc2cccnc12)c1ccccc1
active: [3] 92.5 µM
inactive: all other assays above

C[C@]12CC[C@@H]3c4ccc(O)cc4CC[C@H]3[C@@H]1CCC2=O
active: [14] 24.5 µM
inactive: [1] | [2] | [3] | [4] | [5] | [6] | [7] | [9] | [10] | [11] | [12] | [13] | [18] | [14] | [15] | [16] | [17]

CN1C(=O)N(c2ccccc2Br)Cc2cnc(Nc3ccc4c(c3)OCC(CO)O4)nc21 (stereo unspecified)
active: [1] 3.96 µM | [3] 2.57 µM | [5] 5.05 µM | [9] 19.8 µM | [11] 5.78 µM | [12] 2.61 µM | [18] 27.1 µM | [14] 4.77 µM
not listed: [8]
inactive: all other assays above

O=C(O)c1ccccc1-n1cc(C(=O)O)c(=O)c2cc(Nc3c(F)cc(F)cc3Cl)c(Cl)cc21
inactive: all assays above

Cc1cc2c(cc1C(F)(F)F)N(C(=O)Nc1ccc(Oc3cccnc3C)nc1)CC2
active: [1] 22.2 µM | [3] 46.3 µM | [4] 38.4 µM | [5] 43 µM | [6] 20.1 µM | [7] 26.2 µM | [8] 27.8 µM | [20] 0.967 µM
not listed: [2] | [18]
inactive: all other assays above

CC[C@@H]1C[C@H](N(Cc2cc(C(F)(F)F)cc(C(F)(F)F)c2)C(C)=O)c2cc(C(F)(F)F)ccc2N1C(=O)OC(C)C
active: [20] 0.362 µM
not listed: [8] | [18]
inactive: all other assays above
